Measurements as given in PubChem BioAssay AID1159580 (chemical genetic matrix, 2015).
Where “and” joins values, the source holds several entries; their conditions need not be identical. Equal values may be shown once. Among all 5,500 compounds or so, about 2,000 (36%) were called active. Not shown: some 18% with an inconclusive outcome. No stated cut-off is given here; in the data, active means normalized growth mostly below about 0.91 (no sharp cut-off); inconclusive means no clear call, values can overlap the other calls; inactive means mostly above about 0.92. Some of the results follow.

Assay: chemical genetic growth profiling, strain panel (AID 1159580);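 further: tested at 20 µM; growth read once vehicle control cultures reached saturation at 30 °C; 1 = growth at the plate median or of vehicle wells; lower values mean less growth of the strain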
Settings: S. cerevisiae deletion strains, growth OD

Measured: normalized growth

CC(C)NNC(=O)c1ccncc1
inactive: locus YAL013W, strain DEP1, hits give low values 1.01 | locus YAL021C, strain ccr4, hits give low values 1.02 | locus YAL026C, strain drs2, hits give low values 1.03 | locus YAL030W, strain snc1, hits give low values 0.997 | locus YAL040C, strain CLN3, hits give low values 0.985 | locus YBL061C, strain skt5, hits give low values 1.01 | locus YBR009C, strain hhf1, hits give low values 1.01 | locus YBR021W, strain FUR4, hits give low values 1 | locus YBR023C, strain chs3, hits give low values 1.01 | locus YBR171W, strain sec66, hits give low values 1.01 | locus YBR229C, strain ROT2, hits give low values 1 | locus YBR231C, strain swc5, hits give low values 1.03 | locus YBR279W, strain paf1, hits give low values 1.01 | locus YCL011C, strain gbp2, hits give low values 1.02 | locus YCL016C, strain dcc1, hits give low values 1.01 | locus YCL029C, strain bik1, hits give low values 1.02 | locus YCL061C, strain MRC1 (second series), hits give low values 0.986 | locus YCL069W, strain vba3, hits give low values 1.02 | locus YCR088W, strain abp1, hits give low values 1.02 | locus YDL005C, strain med2, hits give low values 1 | locus YDL035C, strain GPR1, hits give low values 1.01 | locus YDL040C, strain nat1, hits give low values 1 | locus YDL074C, strain BRE1, hits give low values 1.02 | locus YDL101C, strain DUN1, hits give low values 1 | locus YDL134C, strain PPH21, hits give low values 1.01 | locus YDL185W, strain tfp1, hits give low values 1.01 | locus YDL192W, strain arf1, hits give low values 1.02 | locus YDR001C, strain nth1, hits give low values 1 | locus YDR069C, strain doa4, hits give low values 1 | locus YDR101C, strain arx1, hits give low values 1.01 | locus YDR137W, strain rgp1, hits give low values 1.01 | locus YDR150W, strain NUM1, hits give low values 0.994 and 0.996 | locus YDR159W, strain sac3, hits give low values 0.978 | locus YDR162C, strain NBP2, hits give low values 1.01 | locus YDR195W, strain ref2 0.961 | locus YDR297W, strain sur2, hits give low values 1 | locus YDR318W, strain mcm21, hits give low values 1.02 | locus YDR334W, strain swr1, hits give low values 1.03 | locus YDR335W, strain msn5, hits give low values 1.01 | locus YDR363W, strain ESC2, hits give low values 1.02 | locus YDR388W, hits give low values 1.01 | locus YDR392W, strain spt3, hits give low values 1.03 | locus YDR502C, strain sam2, hits give low values 1.01 | locus YEL003W, strain gim4, hits give low values 1 | locus YEL037C, strain rad23, hits give low values 1.02 | locus YEL061C, strain CIN8 (second series), hits give low values 1.01 | locus YEL061C, strain CIN8, hits give low values 1 | locus YER002W, strain NOP16, hits give low values 1.01 | locus YER015W, strain faa2, hits give low values 1.02 | locus YER016W, strain bim1, hits give low values 1.01 | locus YER110C, hits give low values 1.02 | locus YER111C, strain swi4, hits give low values 0.999 | locus YER155C, strain BEM2 (second series), hits give low values 1.04 | locus YER155C, strain BEM2, hits give low values 1 | locus YER167W, strain BCK2, hits give low values 1.01 | locus YFR010W, strain ubp6, hits give low values 1.02 | locus YGL078C, strain dbp3, hits give low values 1.02 | locus YGL086W, strain mad1, hits give low values 1.01 | locus YGL167C, strain pmr1, hits give low values 0.996 | locus YGL173C, strain kem1, hits give low values 1.03 | locus YGL227W, strain vid30, hits give low values 0.998 | locus YGL240W, strain doc1, hits give low values 1.01 | locus YGL248W, strain PDE1, hits give low values 0.996 | locus YGL253W, strain hxk2, hits give low values 1.03 | locus YGR078C, strain PAC10, hits give low values 1.01 | locus YGR135W, strain pre9, hits give low values 1.01 | locus YGR229C, strain SMI1, hits give low values 1 and 0.992 | locus YGR252W, strain gcn5, hits give low values 1.05 | locus YHR013C, strain ard1, hits give low values 1.02 | locus YHR027C, strain rpn1, hits give low values 1.01 | locus YHR030C, strain SLT2, hits give low values 1 | locus YHR079C, strain IRE1 (second series), hits give low values 1.02 | locus YHR094C, strain hxt1, hits give low values 1.01 | locus YHR129C, strain ARP1, hits give low values 1 | locus YHR142W, strain chs7, hits give low values 1.03 | locus YHR200W, strain rpn10, hits give low values 1.02 | locus YIL066C, strain RNR3, hits give low values 1.02 | locus YIL073C, strain SPO22, hits give low values 1.04 | locus YIL125W, strain kgd1, hits give low values 1.01 | locus YIR030C, strain dcg1, hits give low values 1.02 | locus YJL092W, strain hpr5, hits give low values 1.01 | locus YJL095W, strain BCK1 (second series), hits give low values 1.02 | locus YJL095W, strain BCK1, hits give low values 1.02 | locus YJL115W, strain asf1, hits give low values 0.988 | locus YJL129C, strain trk1, hits give low values 0.998 | locus YJL134W, strain LCB3, hits give low values 1.01 | locus YJL154C, strain vps35, hits give low values 1.01 | locus YJL164C, strain tpk1, hits give low values 1.01 | locus YJL166W, strain qcr8, hits give low values 1.01 | locus YJL168C, strain set2, hits give low values 1.02 | locus YJL187C, strain SWE1 (second series), hits give low values 1.01 | locus YJL187C, strain SWE1, hits give low values 1.01
